In ChEMBL document CHEMBL3988442, “University of Dundee, Small-Polar-MMV Screening Library” (2021):

Tests used:
[1] = molecular target: T1, Aspartate--tRNA(Asp/Asn) ligase (Mycobacterium tuberculosis (strain ATCC 25618 / H37Rv)) (UniProt P9WFW3); test: Assay for Asp RNA synthetase-1 from Mycobacterium tuberculosis; format: functional; set-up: scale not given: direction of the effect not stated beside the values; settings: 30 µM; further: in the data most compounds retested in dose-response had high values
T1 sequence (whole entry): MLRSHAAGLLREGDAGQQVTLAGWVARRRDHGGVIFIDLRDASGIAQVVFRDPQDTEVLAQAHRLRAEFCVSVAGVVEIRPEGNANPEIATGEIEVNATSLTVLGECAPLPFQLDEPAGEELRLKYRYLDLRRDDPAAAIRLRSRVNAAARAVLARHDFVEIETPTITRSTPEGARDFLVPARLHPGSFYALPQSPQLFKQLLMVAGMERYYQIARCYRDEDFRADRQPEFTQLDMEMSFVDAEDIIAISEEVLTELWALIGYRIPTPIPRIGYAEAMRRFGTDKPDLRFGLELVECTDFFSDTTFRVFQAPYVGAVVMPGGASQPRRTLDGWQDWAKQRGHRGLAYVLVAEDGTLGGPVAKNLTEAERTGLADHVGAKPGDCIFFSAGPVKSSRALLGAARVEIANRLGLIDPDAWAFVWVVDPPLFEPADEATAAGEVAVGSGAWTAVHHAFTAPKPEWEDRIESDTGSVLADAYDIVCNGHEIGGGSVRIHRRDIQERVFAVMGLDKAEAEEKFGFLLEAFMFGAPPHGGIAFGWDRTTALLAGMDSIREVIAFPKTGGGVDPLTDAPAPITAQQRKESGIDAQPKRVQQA

[2] = molecular target: Shiga toxin 2 (Escherichia coli O157:H7) (UniProt P09385+P09386); test: E. coli 0.157:H7 Shiga Toxin SOP - stx2 screening assay; format: functional; set-up: scale not given: direction of the effect not stated beside the values; settings: 30 µM

Structure (SMILES) | Percent Effect [1] [%] | Percent Effect [2] [%]
O=C(NCC1CC1)[C@H]1C[C@@H]2CN(S(=O)(=O)Cc3ccccc3)C[C@H]1O2 | 4.1 | -14.6
CN(C)C(=O)COC[C@]12COC[C@H]1CN(CC1CCC1)C2 | -8.17 | -9.5
COc1ccc(CCN2CCCC(CN(C)Cc3ccc(C)o3)C2)cc1 (stereo not given) | -1.25 | -11.5
COC(=O)c1cccc(OCCn2nc(-c3cccs3)oc2=O)c1 | 3.9 | 25
COc1cccc(CN2CCOC(Cn3nc(C)cc3C)C2)c1 (stereo not given) | 1.48 | -0.88
COc1ccc(-c2nc(CN3CCCC3Cn3cccn3)no2)cc1 (stereo not given) | -3.19 | -24.1
O=C(CCc1cc2n(n1)CCN(Cc1ncc[nH]1)C2)N1CCCC1 | -0.827 | -2
CC1CCCCN1Cc1ccc(-c2ccccc2C(=O)O)cc1 (stereo not given) | 5.63 | 25
COc1ccc(CCC(=O)Nc2cccnc2N2CCCC2)cc1Br | -3.21 | 28.3
CCC(CC)C(=O)N1CCC2(C1)CN(c1ccccc1)C(=O)CN2C (stereo not given) | -4.01 | -3.77
Cc1c(C2CCCN(C(=O)Cc3ccccn3)C2)n2c(nc1=O)CCC2 (stereo not given) | 2.63 | -14.2
CC[C@@]1(O)CCN(C(=O)c2ccc(-c3cccc(F)c3)cc2)C[C@H]1O | 3.54 | 5.77
CCOC(=O)CNC(=O)c1cccnc1Oc1ccc(Cl)cc1 | -1.89 | 6.74
CN1CCN(C2CCN(CCOc3ccc(F)cc3)CC2)C1=O | -2.61 | -5.38
Cc1ccc(OCCC(=O)N2CCN(c3cnccn3)CC2)cc1C | -0.856 | -12.8
Cc1cccc(OCCC(=O)N2CCCN(CC(N)=O)CC2)c1C | -0.457 | 1.67
CCC(C)NC(=O)NCCCn1nc2ccccn2c1=O (stereo not given) | 1.23 | 22.8
Cc1nn(C)c(N(C)C)c1CNCc1cccnc1 | -1.51 | -13
Cc1nc(CN2CCc3nn(C(C)C)c(=O)cc3C2)oc1C | 7 | 0.318
CS(=O)(=O)N1CCCC12CCCN(S(=O)(=O)c1cc(F)cc(F)c1)C2 (stereo not given) | -0.24 | 2.89
CNC(=O)Nc1cc(-c2ccc(Br)cc2)nn1CCO | -3.53 | 7.53
Cc1[nH]ncc1C(=O)N1CCN(CC(O)C(C)(C)C)CC1 (stereo not given) | 0.878 | 0.313
CC(C)(C)c1cn2nc(N3CCC[C@@H]3CO)sc2n1 | -3.63 | -8.45
CS(=O)(=O)NC[C@]12COC[C@H]1CN(C(=O)c1ccoc1)C2 | 0.452 | -5.39
Cc1cnn(CCC(=O)N2CCN(c3ncccc3Cl)CC2)c1 | -7 | 13.3

Structure (SMILES) | Percent Effect [1] [%] | Percent Effect [2] [%]
Cc1ccc2oc(CNC(C)c3nnc4n3CCCC4)cc2c1 (stereo not given) | -1.73 | -34.3
COc1ccc(C[C@H]2CN(C(=O)c3ccncc3)CC[C@@H]2OC)cc1 | 1.64 | -22.2
Cc1ccsc1CN(C)C(=O)Cn1nc(-c2ccc(F)cc2)oc1=O | 10.3 | -7.45
COc1ccc(CNC(=O)c2nn(C)c3c2CS(=O)(=O)CC3)cc1OC | -8.6 | -18.6
Cc1cc(C2CCCN2Cc2cc(=O)n(C)c(=O)n2C)on1 (stereo not given) | 0.485 | 14.1
Cc1nnn2c1COCC(CNC(=O)c1ccc3[nH]ccc3c1)C2 (stereo not given) | 0.238 | -35.3
Cc1c(NC(=O)NCC(C)N2CCOCC2)cccc1OC(F)F (stereo not given) | -1.79 | 3.31
CC(C#N)CSc1ccccc1NCC(=O)NCc1ccccc1 (stereo not given) | -8.08 | 21.2
COc1ccc(F)cc1C(C(=O)O)N1CCSCC1 (stereo not given) | 4.05 | 9.21
CC1CCCCN1c1nc2c(c(=O)[nH]1)CCN(Cc1cccnc1)C2 (stereo not given) | 1.98 | -8.32
COCCN1CC[C@@H](O)[C@@H]1Cc1ccccc1 | 1.19 | -38.2
CCc1noc(C(C)N2CCN(Cc3nc(C)c(C)o3)CC2)n1 (stereo not given) | -6.81 | 10.2
O=c1c2ccccc2nc2n1CCN(Cc1cccs1)CC2 | 1.35 | 12
CN1CCN(C2CCN(CC(=O)NCC(F)(F)F)CC2)C1=O | -5.68 | -21
c1ccc(Cn2cncn2)c(CNCC2CNc3ccnn3C2)c1 (stereo not given) | 0.425 | -35.2
CCOC(=O)N1CCN(c2nc(NC)c3ccccc3n2)CC1 | -2.29 | -9.78
CCc1noc(CNc2ccc(C(=O)N3CCCC(C)C3)cc2C)n1 (stereo not given) | -1.27 | 19.1
CN(C)c1ccc(CCCNC(=O)Nc2ccc(C#N)cc2)cc1 | -1.77 | -44.4
COc1ccccc1NC(=O)NCC(O)(c1ccccc1)C1CC1 (stereo not given) | -6.53 | -12.2
COc1cc(C)nc(N2CCN(C(=O)c3ccc(Cl)o3)CC2)n1 | 0.508 | 20
COC(C(=O)N1CCN(c2cccc(Cl)c2)C(=O)C1)c1ccccc1 (stereo not given) | 0.0112 | -0.212
Cc1ccc2c(c1)CN(C(=O)c1ccccc1F)C(CN(C)C)CO2 (stereo not given) | 5.11 | 3.26
Cn1cc(CN2CCCN(C(=O)c3cc[nH]n3)CC2)cn1 | -4.23 | -19.9
CCN1CCOC(CNCc2ccccc2OCC(=O)N(C)C)C1 (stereo not given) | -4.95 | 21.6
CC(C)c1nc(C2CCCN2Cc2ccccc2C#N)no1 (stereo not given) | -6.4 | -29.9
